These results are taken from PubChem BioAssay AID1851 (National Center for Advancing Translational Sciences (NCATS), 2009).

As a reminder, the AC50 is the midpoint of the concentration-response curve, whichever way the signal moves.

Each structure is given as a SMILES string. Screen size: about 16,000 compounds; about 5,800 (36%) were called active. About 23% were inconclusive and are not listed. This is one part of the list. A number with no mark means an inactive call. Calls follow the shape of the dose curve; as a rule, active = well fitted curve in the direction sought with a large enough effect; inconclusive = small, poorly fitted or top-dose-only effect, or effect the other way; inactive = no such curve, though single readings can be large or run the other way.
% is scaled to controls: 0 for no effect and ±100 for the full control effect.

This assay deals with Cytochrome P450 2C19 (Homo sapiens) (UniProt P33261). In words: Cytochrome panel assay with activity outcomes. The conditions noted are these: recombinant CYP, pro-luciferin dealkylation, luminescence, p450-cyp2c19; series mostly up to 57.1 µM.
Chain of Cytochrome P450 2C19 (Homo sapiens) (P33261 whole entry, looked up): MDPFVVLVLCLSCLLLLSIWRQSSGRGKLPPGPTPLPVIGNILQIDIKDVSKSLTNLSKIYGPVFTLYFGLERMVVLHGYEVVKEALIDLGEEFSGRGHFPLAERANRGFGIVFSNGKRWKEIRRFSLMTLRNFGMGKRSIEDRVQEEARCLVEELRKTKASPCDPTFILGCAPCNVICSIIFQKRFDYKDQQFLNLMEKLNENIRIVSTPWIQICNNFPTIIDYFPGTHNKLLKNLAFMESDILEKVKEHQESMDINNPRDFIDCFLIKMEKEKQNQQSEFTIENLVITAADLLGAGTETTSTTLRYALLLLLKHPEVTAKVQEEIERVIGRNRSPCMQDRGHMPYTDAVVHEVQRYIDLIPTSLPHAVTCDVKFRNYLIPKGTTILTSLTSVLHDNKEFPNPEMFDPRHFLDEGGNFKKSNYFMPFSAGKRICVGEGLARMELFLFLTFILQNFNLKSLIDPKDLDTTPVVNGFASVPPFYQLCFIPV
Turning to `Cn1ccc2cc3c(cc21)CCN3C(=O)Nc1cccnc1`, the AC50 entry was “inactive”. Still for that read-out and setting: with `Cn1ncc(C#N)c1/N=C/N1CCCCCC1` the figure was 14.1 µM (active). With `COc1ccc(-n2c(=O)c(-c3ccc(Cl)cc3)nc3cncnc32)cc1`, the AC50 entry is “inactive”.

For `N[C@@H](Cn1ccc(=O)n(Cc2ccccc2C(=O)O)c1=O)C(=O)O`, the AC50 was 0.1 µM (active). For `NS(=O)(=O)c1cc(Br)c(N=Nc2ccc(O)c3ncccc23)c(Br)c1`, the activity, negative = inhibition is -10.5% [at 11.4 µM]. Turning to `CSC1=N/C(=C\c2ccc(C)cc2)C(=O)S1`, the AC50 is 7.94 µM (active). For the compound `Cc1ccc(S(=O)(=O)c2nc(S(=O)(=O)c3ccc(C)cc3)c(NCc3ccco3)s2)cc1`, the AC50 was 8.91 µM (active). The same measure, in the same setting: as for `COc1ccc2[nH]cc(CCNc3nc(-c4cccnc4)nc4ccccc34)c2c1`, the figure is 0.501 µM (active). Consider `CNCCCCCCCCSc1nc(C(C)C)ccc1C(=O)c1cccs1`, for which the AC50 was 15.8 µM (active). For `COc1cc2c(CCNC(C)=O)c[nH]c2cc1Cl`, the AC50 was 5.01 µM (active). The same measure, in the same setting: as for `COC(=O)c1ccccc1NC(=O)CSc1nnc(C(CO)NC(=O)c2ccccc2Cl)n1C` (centres undefined), the entry is “inactive”; as for `CC(C)OC(=O)c1cccc(C(=O)Oc2ccc(Br)cc2)n1`, “inactive”; as for `CCN(CC)c1ccc(NC(=O)c2cccc(F)c2)c(C)c1`, 15.8 µM (active). On to `CCCCCCCCCCCCCCCCCC(=O)O[C@H](CC(=O)O)C[N+](C)(C)C`, for which the AC50 entry was “inactive”. Same read-out and setting: as for `COCC(=O)N(C)c1nnc(-c2ccc([N+](=O)[O-])cc2)s1`, the entry is “inactive”; as for `NCCOB(c1ccccc1)c1ccccc1`, “inactive”. Same read-out and setting: with `COc1ccccc1CN1CCCC2(CCN(C(=O)c3ccncc3)CC2)C1` the entry was “inactive”; with `COc1cccc(-c2nc(N(C)C)c3ccccc3n2)c1`, 20 µM (active); with `CCN(CCCc1ccccc1)CCCc1ccccc1`, “inactive”.

With `Cc1ccccc1OCCNC(=O)c1ccccc1Sc1ccccc1C#N`, the AC50 is 8.91 µM (active).

As to `Nc1nc(-c2ccccc2)c(-c2ccccc2)c(-c2nc(N)nc(-c3ccccc3)c2-c2ccccc2)n1`, the activity, negative = inhibition is 13% [at 11.4 µM].

On to `C[C@@H](C(=O)Nc1ccc2ccccc2c1)[C@H]1C[C@]1(C)[C@H](NC(=O)Oc1ccc(F)cc1)c1ccccc1`, for which the AC50 result is “inactive”. Consider `CCCn1nnnc1-c1cccc(Cl)c1`, for which the AC50 is 5.01 µM (active).

For the compound `CN(C)CCSCCO`, the activity, negative = inhibition was 28.5% [at 11.4 µM]. With `CN(C)CCCn1c2ccccc2c2cnccc21`, the activity, negative = inhibition is 26.7% [at 11.4 µM]. The same measure, in the same setting: with `COc1ccc(CN[C@H](C)C(=O)O)cc1` the figure was 24.9% [at 11.4 µM]. As for `COc1ccc2[nH]cc(CCNc3cc(-c4cccnc4)ncn3)c2c1`, the AC50 is 25.1 µM (active). The same measure, in the same setting: as for `CCCN1CCC(=NNC(=O)c2ccc(Br)o2)CC1`, the figure is 25.1 µM (active). Still for that read-out and setting: as for `CCN1CCc2nc(N)oc2CC1`, the entry is “inactive”; as for `CC(=O)[C@@]1(O)CC[C@H]2[C@H]3C[C@@H](C)C4=CC(=O)C=C[C@]4(C)[C@@]3(F)[C@@H](O)C[C@]21C`, “inactive”; as for `C#C[C@@]1(O)CC[C@@H]2[C@@H]3CCC4=C(CCC(=O)C4)[C@H]3CC[C@]21C`, 0.0631 µM (active). With `CCNc1ncc2nc(C)c(=O)n(C3CC3)c2n1`, the AC50 result is “inactive”. As for `COc1ccc2nccc(C(=O)O)c2c1`, the activity, negative = inhibition was -26% [at 25.6 µM]. On the same count and under the same terms, as for `C[C@@H]1/C=C\CC(=O)OC[C@H](C)C(=O)N2CCC[C@@H]2C(=O)OC1`, the figure is 72.6% [at 11.4 µM]. As to `O=S(=O)(c1ccccc1)N1CCC[C@@]2(CCN(c3ccncc3)C2)C1`, the AC50 is 0.398 µM (active). On the same count and under the same terms, with `Cn1c(=O)c(-c2ccc(Cl)cc2)nc2cnc(Oc3cccc(Cl)c3)nc21` the entry was “inactive”; with `c1ccc(-c2ccc(N3CCCC4(CCNCC4)C3)cc2)cc1`, 15.8 µM (active). Regarding `Cc1ccc(NS(=O)(=O)c2cc(C(=O)N3CCc4ccccc4C3)ccc2Cl)cc1`, the AC50 is 1.58 µM (active). On to `Cc1ccc2c(CC(=O)OCc3cc(=O)n4c(n3)sc3ccccc34)coc2c1`, for which the AC50 is 7.08 µM (active). Regarding `C=CCNc1cnn(-c2ccc(C)cc2)c(=O)c1Cl`, the AC50 was 11.2 µM (active).

In the case of `CC(C)CN1CC[C@@]2(CCCN(S(=O)(=O)c3ccccc3)C2)C1`, the AC50 entry was “inactive”. The same measure, in the same setting: with `COc1cccc(Cn2c(=O)c(-c3cn(C)c4ccccc34)nc3cnc(OC)nc32)c1` the entry was “inactive”; with `COC(=O)C1=C(N)N(c2ccccc2C(F)(F)F)C2=C(C(=O)CCC2)C1c1ccc2c(c1)OCO2` (centres undefined), 20 µM (active); with `CN(N=O)C(=O)N[C@H]1[C@@H](O)[C@H](O)[C@H](CO)O[C@@H]1O`, “inactive”. Take `CC(=O)N(/N=C1\Sc2ccccc2C1=O)c1ccccc1C`: the AC50 is 4.47 µM (active). For the compound `COc1cccc(-c2cc(NCc3ccc(OC)cc3OC)ncn2)c1`, the AC50 was 5.01 µM (active). For the compound `Cn1cnc([N+](=O)[O-])c1Sc1nc(N)nc2c1ncn2Cc1ccccc1`, the activity, negative = inhibition is 21.2% [at 11.4 µM]. For `COc1ccc2c(c1)Cc1cc(N=[N+]([O-])c3ccc4c(c3)Cc3cc(OC)ccc3-4)ccc1-2`, the activity, negative = inhibition is -35.1% [at 11.4 µM].

As to `N#Cc1cccc(-c2cncnc2NCc2cccs2)c1`, the AC50 is 7.94 µM (active).

On to `Cc1ccc(S(=O)(=O)N[C@H]2COC(=O)[C@H](C)COC(=O)[C@H](C)NC(=O)C/C=C\[C@H]2C)cc1`, for which the activity, negative = inhibition is 16.6% [at 11.4 µM]. The same measure, in the same setting: with `CC(C)(C)c1cc2c(O)c(c1)Cc1cc(C(C)(C)C)cc(c1O)Cc1cc(C(C)(C)C)cc(c1O)Cc1cc(C(C)(C)C)cc(c1O)Cc1cc(C(C)(C)C)cc(c1O)Cc1cc(C(C)(C)C)cc(c1O)Cc1cc(C(C)(C)C)cc(c1O)Cc1cc(C(C)(C)C)cc(c1O)C2` the figure was -8.28% [at 11.4 µM]. Consider `Cn1cc(-c2nc3cnc(N4CCNCC4)nc3n(Cc3ccc(F)cc3)c2=O)c2ccccc21`, for which the AC50 is 7.94 µM (active). On the same count and under the same terms, as for `CC(C)(C)C(=O)Nc1ccnc(-c2cccnc2)n1`, the figure is 2.24 µM (active). Still for that read-out and setting: with `Cc1ccc(NCC(=O)N/N=C/c2ccc(OC(=O)c3ccco3)cc2)cc1` the figure was 2.51 µM (active). For `Cc1cccc(C(=O)N/N=C/c2ccc(OCC(=O)N3CCCCC3)cc2)c1`, the AC50 entry was “inactive”. Consider `CCc1ccccc1NC(=O)c1ccc(-n2c(C)ccc2C)cc1`, for which the AC50 is 15.8 µM (active).

As for `OC[C@@H](O)CNc1ncnc2ccccc12`, the activity, negative = inhibition was 1.02% [at 11.4 µM]. For the compound `COc1cccc(-c2cc(NCc3ccccc3OC)ncn2)c1`, the concentration at half-maximal activity (AC50) is 7.94 µM (active). Consider `Cc1[nH]n(-c2ccccc2)c(=O)c1CCOC(=O)c1cccc(C(F)(F)F)c1`, for which the AC50 is 3.55 µM (active). Take `COc1ccc(CNc2nc(-c3ccc(C(=O)N(C)C)cc3)nc3ccccc23)c(OC)c1`: the AC50 is 15.8 µM (active). With `CC1=C(C(=O)OCc2ccccc2)C(c2cccnc2)c2c(n(C)c(=O)n(C)c2=O)N1` (centres undefined), the AC50 is 1 µM (active).

In the case of `Cc1ncc(CO)c(CO)c1O`, the activity, negative = inhibition was -13.5% [at 25.6 µM].

For `COc1ccc(NC(=O)N2CCCC3(CCN(S(=O)(=O)c4ccccc4)CC3)C2)cc1`, the AC50 entry is “inactive”.

As to `Cc1cc2ccccc2n1CCNC(=O)C1CCCC1`, the AC50 was 1.26 µM (active).
